Laboratory results from PubChem BioAssay (NCI).
About 79,000 compounds went through this panel and 15% of them were active in at least one assay; those are over-represented in the sample as a whole. Values without a mark were called inactive. Calls of active or inactive are those of the source. Rule as the data show it: active = growth inhibition above about 70%; inactive = the rest.

assay: NCI Yeast Anticancer Drug Screen. Data for the rad50 strain (AID 155);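 also: 0% = growth of vehicle-only cultures of the same strain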; details: S. cerevisiae rad50 strain growth inhibition; at 50.0 µM; active compounds read high
Method in brief: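 Cells are treated with compound, grown, and their growth is then scored against vehicle-only cultures of the same repair-deficient yeast strain.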

SMILES	growth inhibition
COC(=O)CC(NC(=O)C(Cc1cncn1C(=O)OCc1ccccc1)NC(=O)OCc1ccccc1)C(=O)O (stereo unspecified)	10.2%
CS/C(=N/N=C(\C)c1ccccn1)[Se][Se]/C(=N/N=C(\C)c1ccccn1)SC	15.7%
Nc1cccc2c(=O)[nH][nH]c(=O)c12	16.6%
CC(C)c1ccc(NC(=S)NCCO)cc1	-7.95%
C/C(=N/NC(=O)CC#N)c1ccccc1	25.2%
O=c1cc(-c2ccccc2Cl)[nH]c2cc3c(cc12)OCO3	14.1%
NCCCn1[nH]c(=O)c2ncccc2c1=O	-60.1%
Cc1cc(C)c(CN(C)C)c(CC(O)c2ccccc2)c1 (stereo unspecified)	10.8%
CC(=O)Nc1ccc(/C=C2\SC(=S)N(/C=C3/C(=O)N(c4ccccc4)N=C3C)C2=O)cc1	12.6%
CC(=O)OC[C@]1(O)CC[C@@]23CC1C[C@@H]2CCC1C(C)(C)CCC[C@@]13C (stereo partly specified)	81.5% (active)
O=C1OC(c2ccc(Cl)cc2)=N/C1=C\c1c(Cl)cccc1Cl	6.9%
CCOC(=O)CC1(C)c2nc(NC(C)=O)sc2Cc2sc(NC(C)=O)nc21	-2.2%
NC1=NOC(=O)C1c1ccccc1 (stereo unspecified)	-19.1%
CCc1cc(C(C)(C)C)cc(C(C)(C)C)c1O	23.6%
COc1ccc(/C=N/Nc2nc3ccccc3c(=O)n2-c2ccccc2)c(OCc2ccccc2)c1	4.7%
C[n+]1c(-c2ccc(Cl)c(Cl)c2)c2cc(N)ccc2c2ccccc21	14.9%
